Source: PubChem BioAssay AID1626 (SRMLSC, 2009)
In all, about 220,000 compounds went through this assay and about 2,000 (0.91%) were called active. About 2% were inconclusive and are not listed. No stated cut-off is given here; in the data, inconclusive means inhibition above about 80% without an active follow-up result; inactive means below that; test concentration not stated here. The list is a sample of the results. Entries with a potency or affinity are not part of this list.

assay: M. tuberculosis H37Rv growth inhibitors, H37Rv strain (AID 1626); settings: stronger effect = higher value, concentration not given here;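 further: bacteria incubated seven days before Alamar blue readout; 0% = bacteria only wells and 100% = bacteria with antibiotic wells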

Row | Structure (SMILES) | inhibition
1 | COc1ccc(/C=C/C(=O)c2ccncc2)c2ccccc12 | 76% (inactive)
2 | Cc1[nH]c2ccccc2c1/C=C/C(=O)c1ccncc1 | 6.67% (inactive)
3 | O=C(/C=C/c1ccc2c(c1)OCO2)Nc1cccnc1 | 8.75% (inactive)
4 | CCCCN(CCNP(=O)(OCC)OCC)CP(=O)(OCC)OCC | -3.59% (inactive)
5 | Nc1nc2ccc(O)cc2s1 | -4.72% (inactive)
6 | COc1ccc2nc(N)sc2c1 | 42% (inactive)
7 | O=C(O)CSC1=NC(=Nc2cccc(Cl)c2)C2(CCCCC2)N1c1ccccc1 | 5.37% (inactive)
8 | O=C(NC1CC1)C1=C[C@@H](c2ccccc2)C[C@@H](OCc2ccc(CO)cc2)O1 | -10.6% (inactive)
9 | COc1ccccc1N1CCN(c2nc3ccccn3c(=O)c2C=O)CC1 | -13.2% (inactive)
10 | N#Cc1nc(-c2cccs2)oc1NCc1ccccc1 | 6.94% (inactive)
11 | C=CCNc1oc(-c2cccs2)nc1C#N | -10.7% (inactive)
12 | CCOC(=O)C1(Cc2ccccc2)CCN(Cc2ccc(COC)o2)CC1 | 8.15% (inactive)
13 | Cc1cccc(NC(=O)CSc2nnc(-c3ccncc3)n2C)c1 | -2.48% (inactive)
14 | COC(=O)c1ccc(N)c(N=CC2=C(O)CC(C)(C)CC2=O)c1 | 99.2% (inactive)
15 | CCSC1=C(C#N)C(c2cccs2)C(C(=O)OC)=C(C)N1 (stereo not drawn) | -5.12% (inactive)
16 | CCOCCSC1=C(C#N)C(c2cccs2)C(C(C)=O)=C(C)N1 (stereo not drawn) | -2.87% (inactive)
17 | Cc1nc2cc(NC(=O)CCS(=O)(=O)c3ccccc3)ccc2s1 | -0.27% (inactive)
18 | Cc1ccccc1Oc1ncnc(N)c1[N+](=O)[O-] | -1.2% (inactive)
19 | Nc1ncnc(Oc2ccccc2F)c1[N+](=O)[O-] | 7.09% (inactive)
20 | COc1ccc(NC(=O)C(=O)NCCN2CCN(C(=O)c3ccco3)CC2)cc1 | 4.1% (inactive)
21 | O=C(Cc1cccs1)Nc1ccc(-c2nc3ccccc3[nH]2)cc1 | 1.13% (inactive)
22 | O=C(COc1ccccc1)Nc1cccc(-c2nc3cc4ccccc4cc3[nH]2)c1 | 55.3% (inactive)
23 | O=C(Nc1cccc([N+](=O)[O-])c1)N1CCN(c2ccccc2)CC1 | -7.11% (inactive)
24 | CC(=O)c1ccc(NC(=O)N2CCN(c3ccc(C)cc3)C(C)C2)cc1 (stereo not drawn) | 0.07% (inactive)
25 | Cc1ccc(NC(=S)NCc2ccccc2)cc1S(=O)(=O)N1CCCCC1 | -3.09% (inactive)
26 | Cc1cc2c(ncn2Cc2ccccc2)c(N)c1C | 1.64% (inactive)
27 | CCCn1cnc2c(N)c(C)c(C)cc21 | -8.86% (inactive)
28 | N#C/C(=N\Nc1c(Cl)cccc1Cl)C(=O)NN | 0.65% (inactive)
